# From PubChem
# An excerpt weighted towards active compounds, which were near 4.5% of everything screened.
# DAX1 inh-1: inhibitors of human orphan nuclear receptor DAX1 (NR0B1); P51843; HEK293 Gal4-DAX1 luciferase reporter, luminescence; inhibition, % at 6.75 µM; 340,000 tested, 0.99% active; AID 504766;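 active = inhibition above the mean over all tested compounds plus 3 SD, cut at about 4.2% in these data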;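 note: 0% = DAX1-transfected cells with DMSO and 100% = empty-vector control cells with DMSO; inhibition shows as a rise in luminescence from relieved DAX1 repression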
# Target sequence (P51843 207-470 limits assumed): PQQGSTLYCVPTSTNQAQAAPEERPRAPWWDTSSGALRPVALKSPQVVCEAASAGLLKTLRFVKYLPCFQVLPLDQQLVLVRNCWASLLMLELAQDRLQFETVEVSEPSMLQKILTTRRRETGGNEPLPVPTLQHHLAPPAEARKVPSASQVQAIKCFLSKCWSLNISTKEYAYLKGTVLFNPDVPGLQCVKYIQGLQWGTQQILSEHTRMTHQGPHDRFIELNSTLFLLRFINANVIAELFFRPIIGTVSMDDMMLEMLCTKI
# hgDAF12 agonist: activates the H. glycines DAF-12 receptor ligand-binding domain; HEK293 GAL4-hgDAF12 UAS-luciferase reporter, agonist luminescence; normalized to butyrate control; 370,000 tested, 1.8% active; AID 687014; activation, % at 6.8 µM;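 active = activation above a cutoff set at the mean of all screened compounds plus 3 SD, cut at about 10% in these data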;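 note: 0% = DMSO wells and 100% = sodium butyrate wells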
# hcDAF12 agonist: H. contortus DAF-12 activation, primary screen. HEK293 hcDAF-12 lit1-tk-luc reporter, luminescence; 0% DMSO, 100% Δ7-dafachronic acid. 370,000 tested, 1.4% active. AID 652067. activation, % at 6.8 µM;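 active = activation above the mean of all tested compounds plus 3 SD, cut at about 5.5% in these data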;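 note: 100% = response to 3 µM Δ7-dafachronic acid high control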
# ssDAF12 agonist: S. stercoralis DAF-12 activation, primary screen. HEK293 ssDAF-12/GRIP1 lit1-tk-luc reporter, luminescence; % of 3 µM dafachronic acid response. activation, % at 6.8 µM. 370,000 tested, 1% active. AID 652126;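 active = activation above the mean over all tested compounds plus 3 SD, cut at about 0.9% in these data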;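 note: 0% = DMSO-only wells and 100% = 3 µM delta7-dafachronic acid wells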
# GAA850 FXN act: increases GAA850 frataxin promoter reporter activity. HEK293 lucGAA850 FXN promoter luciferase reporter, 24 h; percent of 10 µM SAHA response. activation, % at 6 µM. 360,000 tested, 0.56% active. AID 540364;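 active = activation above the average of all compounds screened plus 3 SD, cutoff fixed separately per campaign, cut at about 7.5% in these data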;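 note: 0% = DMSO wells and 100% = 10 µM SAHA wells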
# DAX1 inh-2: DAX1 (NR0B1) inhibition, primary screen | HEK293T StAR-luciferase reporter, SF-1/DAX-1 repression relief | inhibition, % at 6.8 µM | 370,000 tested, 1.1% active | AID 652010;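 active = inhibition above the mean over all tested compounds plus 3 SD, cut at about 3.6% in these data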;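 note: 0% = DAX-1 cells with DMSO and 100% = cells lacking DAX-1 with DMSO; higher inhibition means more luminescence from relief of DAX-1 repression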
# GAA30 FXN cntr: GAA30 FXN promoter activation counter-screen; shares compounds with GAA850 FXN act; HEK293 lucGAA30 FXN promoter luciferase, 24 h; DMSO = 0%, 5 µM ipriflavone = 100%; activation, % at 6 µM; 1,900 tested, 66% active; AID 588350;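 active = mean activation above the mean of solvent-only control wells plus 3 SD, cut at about 22% in these data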;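 note: counterscreen of GAA850 promoter hits where activity marks nonselective or luminescence artifacts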
# FXN GAA850 conf: GAA850 FXN promoter activation confirmation | HEK293 lucGAA850 FXN promoter luciferase reporter, 24 h; 100% = activation by SAHA | 1,900 tested, 86% active | activation, % at 6 µM | AID 588351 | shares compounds with GAA850 FXN act;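 active = mean activation above a set limit taken from the primary screen, cut at about 8% in these data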;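 note: 0% = DMSO wells and 100% = 10 µM SAHA wells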
# * hit, by the source's call; · = no result given.
SMILES,DAX1 inh-1,hgDAF12 agonist,hcDAF12 agonist,ssDAF12 agonist,GAA850 FXN act,DAX1 inh-2,GAA30 FXN cntr,FXN GAA850 conf
CCCCCCn1cc(CN2CC(N(C)CC)CS2(=O)=O)nn1 (stereo unspecified),·,3,1,-2,·,3.7*,·,·
COC(=O)[C@@H](Cc1ccccc1)NC(=O)Cn1cc(C)c(=O)[nH]c1=O,-1,1,1,-1,1,1,·,·
O=C(C#Cc1ccccc1)c1ccco1,-2,1,-2,-2,12*,-2,-116,-35
CCc1ccc(-n2cc(-c3ccc([N+](=O)[O-])cc3)[nH]c2=S)cc1,0,5,0,-1,5,1,·,·
O=C(O)c1ccc2c3c(cccc13)C(=O)N(c1ccccc1)C2=O,0,-3,5,0,3,0,·,·
Cc1cc2nc(SCC(=O)Nc3ccccc3C(=O)O)[nH]c2cc1C,2,4,3,0,9.6*,1,62*,18*
CCCc1nc2ccccc2c2nc(N)nn12,-1,3,2,-1,8.5*,0,16,7
COc1ccc(OC)c(/C=N/N(C)c2ccccc2)c1,3,9,1,-1,7.9*,3,127*,43*
COC(=O)Nc1ccc(OCc2ccccc2)cc1,2,6,1,-1,10.0*,2,89*,32*
O=C(/C=C/Nc1ccccc1O)c1ccco1,3,4,0,0,4,0,·,·
O=C(/C=C/c1ccccc1[N+](=O)[O-])c1ccc(F)cc1,0,0,2,-1,8.5*,1,57*,25*
COc1ccc(O)c(/C=N/Nc2nc(Nc3ccccc3)nc(-n3nc(C)cc3C)n2)c1,-2,-3,-2,-2,8.7*,-3,11,16*
COc1ccccc1C(=O)Nc1nsc(-c2ccccc2)n1,3,10,2,-1,9.3*,3,104*,31*
Oc1ccc(Nc2nc(-c3cccs3)cs2)cc1,2,-1,-2,-1,3,0,·,·
COc1ccc(C(C[N+](=O)[O-])c2c(-c3ccccc3)cc3ccccn23)cc1OC (stereo unspecified),-1,-1,-1,-1,2,0,·,·
O=C(/C=C/c1ccccc1)c1ccccc1,-1,8,-1,-1,0,3,·,·
CCCCCCn1cc(CN(C)C2CN(Cc3cn(CCCCCC)nn3)S(=O)(=O)C2)nn1 (stereo unspecified),·,-1,1,-2,·,0,·,·
O=C(NCC1CCCCC1)c1cc(-c2cc(F)ccc2OCC2CCCO2)n[nH]1 (stereo unspecified),·,-3,-2,-2,1,-1,·,·
C/C(=N/NC(=O)c1ccc(Br)o1)C(C)C,1,11*,2,-1,9.1*,2,16,7
COc1cccc(-n2cnc3sc(C)c(C)c3c2=O)c1,0,1,2,-1,9.3*,0,59*,24*
Clc1ccc2nc(-c3cccc(Br)c3)c(Cc3ccccc3)n2c1,·,5,2,0,·,2,·,·
Cc1cccc(/C=N/NC(=O)c2cccc([N+](=O)[O-])c2)n1,·,2,0,-2,12*,0,-39,11*
COc1ccc(OC)c(C=NN=Cc2cc(OC)ccc2OC)c1,1,1,0,-1,0,2,·,·
Cc1ccc(C)n1-c1nccc(-c2cccs2)n1,2,1,5,0,2,0,·,·
COc1ccc(CN2C/C(=C/c3ccccc3)N3C(=O)C[C@@H](c4ccc5ccccc5c4)N=C23)c(OC)c1,·,2,-3,-2,·,-1,·,·
SMILES,DAX1 inh-1,hgDAF12 agonist,hcDAF12 agonist,ssDAF12 agonist,GAA850 FXN act,DAX1 inh-2,GAA30 FXN cntr,FXN GAA850 conf
COc1ccccc1/C=C/C(=O)c1ccccc1,0,13*,1,0,7.6*,0,87*,33*
O=C(CCc1nc2ccccc2c(=O)[nH]1)NNC(=O)COc1cccc(F)c1,0,-1,2,-1,-1,2,·,·
FC(F)(F)c1cccc(NC(=S)N2CCCCCC2)c1,0,-1,-1,-1,1,0,·,·
COc1ccc2c(C)cc(N3CCOCC3)nc2c1,0,1,1,-1,3,0,·,·
Cc1ccc2nc3ccc(N4CCN(C)CC4)nn3c(=O)c2c1,3,8,5.7*,-1,8.2*,4.3*,116*,34*
Cc1cccc(/C=N/NC(=O)c2cccc(Cl)c2)n1,1,1,2,-1,7.6*,0,-66,-16
Cc1cccc(/C=N/NC(=O)c2cccc(NC(=O)c3ccccc3)c2)n1,-1,3,2,-1,1,0,·,·
O=C(Nc1ccc2c(c1)OCCO2)C(c1ccnc2ccccc12)N1CCN(C/C=C/c2ccccc2)CC1 (stereo unspecified),·,-1,-1,0,·,-2,·,·
O=S1(=O)CCN(c2ccccc2CC(c2c[nH]c3ccccc23)c2c[nH]c3ccccc23)CC1,0,1,4,0,16*,-1,42*,21*
CCOc1ccc(NC(=O)CNC(=O)Cc2ccccc2)cc1,1,2,-2,-1,5,0,·,·
CCCCC(=O)NC(=S)Nc1cccc(Cl)c1N1CCCCC1,0,0,-1,-2,10*,0,13,9.6*
CN1CCN(c2ccc(NC(=O)Cc3ccccc3)cc2)CC1,4,6,-3,-1,4,1,·,·
Nc1nc2c3ccccc3nc(Cc3ccccc3)n2n1,-2,-2,-2,-2,3,1,·,·
Cn1c(=O)oc2cc(S(=O)(=O)N3CCC(C(=O)NCc4ccc(F)cc4)CC3)ccc21,2,-1,-1,-1,11*,0,14,6
CC1(C(=O)NS(=O)(=O)c2cccs2)CCN1C(=O)Cc1ccc(Cl)cc1Cl (stereo unspecified),·,-1,-1,-1,1,1,·,·
